Laboratory results taken from paper PMC11006913.
Numbering of substitutions follows the chain as printed.

Experiments:
Assay in all cases: PBM; 200 nM protein, PBS
Details in all cases: dsDNA, one strand shown
SIX6 [1] = molecular target: T1, SIX6 (Homo sapiens, UniProt O95475 114-200, L167I)
T1 sequence: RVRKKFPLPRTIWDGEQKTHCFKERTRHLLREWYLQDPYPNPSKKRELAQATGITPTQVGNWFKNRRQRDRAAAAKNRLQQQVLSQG

SIX6 [2] = molecular target: T2, SIX6 (Homo sapiens, UniProt O95475 114-200, L143V)
T2 sequence: T1 sequence with L30V, I54L

SIX6 [3] = molecular target: T3, SIX6 (Homo sapiens, UniProt O95475 114-200, H141N)
T3 sequence: T1 sequence with H28N, I54L

SIX6 [4] = molecular target: T4, SIX6 (Homo sapiens, UniProt O95475 114-200, T165P)
T4 sequence: T1 sequence with T52P, I54L

SIX6 [5] = molecular target: T5, SIX6 (Homo sapiens, UniProt O95475 114-200, L167M)
T5 sequence: T1 sequence with I54M

SIX6 [6] = molecular target: T6, SIX6 (Homo sapiens, UniProt O95475 114-200, L143M)
T6 sequence: T1 sequence with L30M, I54L

SIX6 [7] = molecular target: T7, SIX6 (Homo sapiens, UniProt O95475 114-200, L143I)
T7 sequence: T1 sequence with L30I, I54L

SIX6 [8] = molecular target: T8, SIX6 (Homo sapiens, UniProt O95475 114-200, T165G)
T8 sequence: T1 sequence with T52G, I54L

SIX6 [9] = molecular target: T9, SIX6 (Homo sapiens, UniProt O95475 114-200, T139Q)
T9 sequence: T1 sequence with T26Q, I54L

SIX6 [10] = molecular target: T10, SIX6 (Homo sapiens, UniProt O95475 114-200, T165A)
T10 sequence: T1 sequence with T52A, I54L

SIX6 [11] = molecular target: T11, SIX6 (Homo sapiens, UniProt O95475 114-200, L167V)
T11 sequence: T1 sequence with I54V

SIX6 [12] = molecular target: T12, SIX6 (Homo sapiens, UniProt O95475 114-200)
T12 sequence: T1 sequence with I54L

SIX6 [13] = molecular target: T13, SIX6 (Homo sapiens, UniProt O95475 114-200, T165I)
T13 sequence: T1 sequence with T52I, I54L

**Q.** With CAGTGGCC as the sequence, how does the binding signal (SIX6 [1]) read?
**A.** Its binding signal is 8.99 upbm affinity estimate (log intensity, higher = more binding, comparable within an allelic series).

**Q.** And the binding signal (SIX6 [2])?
**A.** The binding signal was 8.9 upbm affinity estimate (log intensity, higher = more binding, comparable within an allelic series).

**Q.** And the binding signal (SIX6 [3])?
**A.** Its binding signal is 8.99 upbm affinity estimate (log intensity, higher = more binding, comparable within an allelic series).

**Q.** And the binding signal (SIX6 [4])?
**A.** Its binding signal is 9.04 upbm affinity estimate (log intensity, higher = more binding, comparable within an allelic series).

**Q.** What about the binding signal (SIX6 [5]) of the same sequence?
**A.** Its binding signal is 8.93 upbm affinity estimate (log intensity, higher = more binding, comparable within an allelic series).

**Q.** And the binding signal (SIX6 [6])?
**A.** Its binding signal is 8.95 upbm affinity estimate (log intensity, higher = more binding, comparable within an allelic series).

**Q.** What about the binding signal (SIX6 [7]) of the same sequence?
**A.** Its binding signal is 8.95 upbm affinity estimate (log intensity, higher = more binding, comparable within an allelic series).

**Q.** And the binding signal (SIX6 [8])?
**A.** The binding signal was 9.02 upbm affinity estimate (log intensity, higher = more binding, comparable within an allelic series).

**Q.** What about the binding signal (SIX6 [9]) of the same sequence?
**A.** The binding signal was 8.99 upbm affinity estimate (log intensity, higher = more binding, comparable within an allelic series).

**Q.** And the binding signal (SIX6 [10])?
**A.** The binding signal was 8.94 upbm affinity estimate (log intensity, higher = more binding, comparable within an allelic series).

**Q.** What about the binding signal (SIX6 [11]) of the same sequence?
**A.** The binding signal was 9.05 upbm affinity estimate (log intensity, higher = more binding, comparable within an allelic series).

**Q.** And the binding signal (SIX6 [12])?
**A.** The binding signal was 8.95 upbm affinity estimate (log intensity, higher = more binding, comparable within an allelic series).

**Q.** And the binding signal (SIX6 [13])?
**A.** Its binding signal is 8.94 upbm affinity estimate (log intensity, higher = more binding, comparable within an allelic series).

**Q.** What does the source list for CCATATCA?
**A.** binding signal (SIX6 [1]): 11.1 upbm affinity estimate (log intensity, higher = more binding, comparable within an allelic series); binding signal (SIX6 [2]): 10.1 upbm affinity estimate (log intensity, higher = more binding, comparable within an allelic series); binding signal (SIX6 [3]): 11.1 upbm affinity estimate (log intensity, higher = more binding, comparable within an allelic series); binding signal (SIX6 [4]): 9.48 upbm affinity estimate (log intensity, higher = more binding, comparable within an allelic series); binding signal (SIX6 [5]): 10.4 upbm affinity estimate (log intensity, higher = more binding, comparable within an allelic series); binding signal (SIX6 [6]): 10.8 upbm affinity estimate (log intensity, higher = more binding, comparable within an allelic series); binding signal (SIX6 [7]): 10.2 upbm affinity estimate (log intensity, higher = more binding, comparable within an allelic series); binding signal (SIX6 [8]): 11.1 upbm affinity estimate (log intensity, higher = more binding, comparable within an allelic series); binding signal (SIX6 [9]): 11 upbm affinity estimate (log intensity, higher = more binding, comparable within an allelic series); binding signal (SIX6 [10]): 11 upbm affinity estimate (log intensity, higher = more binding, comparable within an allelic series); binding signal (SIX6 [11]): 10.8 upbm affinity estimate (log intensity, higher = more binding, comparable within an allelic series); binding signal (SIX6 [12]): 10.9 upbm affinity estimate (log intensity, higher = more binding, comparable within an allelic series); binding signal (SIX6 [13]): 10.8 upbm affinity estimate (log intensity, higher = more binding, comparable within an allelic series)

**Q.** Which results are given for ATGATACC?
**A.** binding signal (SIX6 [1]): 11.6 upbm affinity estimate (log intensity, higher = more binding, comparable within an allelic series); binding signal (SIX6 [2]): 10.5 upbm affinity estimate (log intensity, higher = more binding, comparable within an allelic series); binding signal (SIX6 [3]): 11.6 upbm affinity estimate (log intensity, higher = more binding, comparable within an allelic series); binding signal (SIX6 [4]): 9.82 upbm affinity estimate (log intensity, higher = more binding, comparable within an allelic series); binding signal (SIX6 [5]): 11 upbm affinity estimate (log intensity, higher = more binding, comparable within an allelic series); binding signal (SIX6 [6]): 11.3 upbm affinity estimate (log intensity, higher = more binding, comparable within an allelic series); binding signal (SIX6 [7]): 10.6 upbm affinity estimate (log intensity, higher = more binding, comparable within an allelic series); binding signal (SIX6 [8]): 11.7 upbm affinity estimate (log intensity, higher = more binding, comparable within an allelic series); binding signal (SIX6 [9]): 11.5 upbm affinity estimate (log intensity, higher = more binding, comparable within an allelic series); binding signal (SIX6 [10]): 11.6 upbm affinity estimate (log intensity, higher = more binding, comparable within an allelic series); binding signal (SIX6 [11]): 11.4 upbm affinity estimate (log intensity, higher = more binding, comparable within an allelic series); binding signal (SIX6 [12]): 11.4 upbm affinity estimate (log intensity, higher = more binding, comparable within an allelic series); binding signal (SIX6 [13]): 11.3 upbm affinity estimate (log intensity, higher = more binding, comparable within an allelic series)

**Q.** With GATACCTA as the sequence, how does the binding signal (SIX6 [1]) read?
**A.** Its binding signal is 11.1 upbm affinity estimate (log intensity, higher = more binding, comparable within an allelic series).

**Q.** And the binding signal (SIX6 [2])?
**A.** The binding signal was 10.3 upbm affinity estimate (log intensity, higher = more binding, comparable within an allelic series).

**Q.** What about the binding signal (SIX6 [3]) of the same sequence?
**A.** Its binding signal is 11.1 upbm affinity estimate (log intensity, higher = more binding, comparable within an allelic series).

**Q.** And the binding signal (SIX6 [4])?
**A.** The binding signal was 9.79 upbm affinity estimate (log intensity, higher = more binding, comparable within an allelic series).

**Q.** What about the binding signal (SIX6 [5]) of the same sequence?
**A.** Its binding signal is 10.6 upbm affinity estimate (log intensity, higher = more binding, comparable within an allelic series).

**Q.** What about the binding signal (SIX6 [6]) of the same sequence?
**A.** The binding signal was 11.1 upbm affinity estimate (log intensity, higher = more binding, comparable within an allelic series).

**Q.** And the binding signal (SIX6 [7])?
**A.** The binding signal was 10.4 upbm affinity estimate (log intensity, higher = more binding, comparable within an allelic series).

**Q.** What about the binding signal (SIX6 [8]) of the same sequence?
**A.** Its binding signal is 11.2 upbm affinity estimate (log intensity, higher = more binding, comparable within an allelic series).

**Q.** And the binding signal (SIX6 [9])?
**A.** The binding signal was 11.2 upbm affinity estimate (log intensity, higher = more binding, comparable within an allelic series).

**Q.** And the binding signal (SIX6 [10])?
**A.** Its binding signal is 11.1 upbm affinity estimate (log intensity, higher = more binding, comparable within an allelic series).

**Q.** What about the binding signal (SIX6 [11]) of the same sequence?
**A.** Its binding signal is 10.9 upbm affinity estimate (log intensity, higher = more binding, comparable within an allelic series).

**Q.** And the binding signal (SIX6 [12])?
**A.** Its binding signal is 11 upbm affinity estimate (log intensity, higher = more binding, comparable within an allelic series).

**Q.** And the binding signal (SIX6 [13])?
**A.** Its binding signal is 10.9 upbm affinity estimate (log intensity, higher = more binding, comparable within an allelic series).

**Q.** Which results are given for TGTATCAA?
**A.** binding signal (SIX6 [1]): 11.2 upbm affinity estimate (log intensity, higher = more binding, comparable within an allelic series); binding signal (SIX6 [2]): 10.4 upbm affinity estimate (log intensity, higher = more binding, comparable within an allelic series); binding signal (SIX6 [3]): 11.2 upbm affinity estimate (log intensity, higher = more binding, comparable within an allelic series); binding signal (SIX6 [4]): 9.94 upbm affinity estimate (log intensity, higher = more binding, comparable within an allelic series); binding signal (SIX6 [5]): 10.7 upbm affinity estimate (log intensity, higher = more binding, comparable within an allelic series); binding signal (SIX6 [6]): 11 upbm affinity estimate (log intensity, higher = more binding, comparable within an allelic series); binding signal (SIX6 [7]): 10.4 upbm affinity estimate (log intensity, higher = more binding, comparable within an allelic series); binding signal (SIX6 [8]): 11.3 upbm affinity estimate (log intensity, higher = more binding, comparable within an allelic series); binding signal (SIX6 [9]): 11.2 upbm affinity estimate (log intensity, higher = more binding, comparable within an allelic series); binding signal (SIX6 [10]): 11.3 upbm affinity estimate (log intensity, higher = more binding, comparable within an allelic series); binding signal (SIX6 [11]): 11 upbm affinity estimate (log intensity, higher = more binding, comparable within an allelic series); binding signal (SIX6 [12]): 11.1 upbm affinity estimate (log intensity, higher = more binding, comparable within an allelic series); binding signal (SIX6 [13]): 11.1 upbm affinity estimate (log intensity, higher = more binding, comparable within an allelic series)
